From PubChem BioAssay
FMDV antiviral: antivirals against foot and mouth disease virus. FMDV antiviral cell-based qHTS. Potency, µM (titrated, usually from 57.9 µM), for the others: top-dose activity change, negative = inhibition, most hits filed as inhibitors. 410,000 tested, 1.2% active; calls by dose curve; tested in HEK293T cells; further: read-out not given here; potency means the concentration at half of the fitted maximal effect; nearly all actives have a fitted effect of over 45% in size
HCV inhibitor: blocks hepatitis C virus | AID 651820 | Potency, µM (titrated, usually from 41.8 µM), for the others: at the highest dose activity change, negative = inhibition, usual class: inhibitors | Huh7.5.1 HCVcc-Cre infection, luciferase reporter, 44 h | 340,000 tested, 3.4% active; further: potency means the concentration at half of the fitted maximal effect
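Infectious HCVcc-Cre (~0.5 moi) was added to cells just after compound, with cells seeded 4 h earlier at 1,000 per well. Luciferase activity after 44 h culture reported infection; substrate was incubated 15 min at room temperature before reading.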
HCMV antiviral: human cytomegalovirus inhibition | HFF cells, HCMV-luciferase reporter, 72 h; hits give low values | activity change, negative = inhibition, % at 57.5 µM | 410,000 tested, 4.5% active; in the data active means activity change below about -60%; inconclusive means no clear call, values can overlap the other calls; inactive means above about -39%
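Two compound doses tested in HFFs infected with HCMV-luciferase, MOI 1 PFU/cell, 72 h at 37C. Lysate luminescence read with OneGlo; data normalized against buffer-only and 10uM Salinomycin inhibitor controls.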
Marburg entry inh: blocks Marburg virus binding to or entry into cells; Marburg virus pseudotyped entry inhibition, cell reporter; Potency, µM (top dose mostly 37.8 µM), for inactives: at the highest dose activity change, negative = inhibition, actives largely listed as inhibitors; 300,000 tested, 1.8% active; calls by dose curve; tested in HEK293 cells; further: potency means the concentration at half of the fitted maximal effect
Lassa entry inh: blocks Lassa virus binding to or entry into cells; Lassa virus pseudotype entry inhibition, cell reporter; Potency, µM (series often up to 37.9 µM), inactives show at the highest dose activity change, negative = inhibition, usual class: inhibitors; 300,000 tested, 1.2% active; AID 540256; calls by dose curve; tested in HEK293 cells; further: potency means the concentration at half of the fitted maximal effect; nearly all actives have a fitted effect of over 50% in size
Giardia FBPA inh: blocks Giardia fructose-bisphosphate aldolase activity; purified Giardia FBPA; A8B2U2; Potency, µM (highest dose often 59.6 µM), without a hit: top-dose activity, negative = inhibition, hits mostly inhibitors; 290,000 tested, 0.71% active; AID 2451; further: potency means the concentration at half of the fitted maximal effect; nearly all actives have a fitted effect of over 55% in size
Target sequence (A8B2U2 whole entry, looked up): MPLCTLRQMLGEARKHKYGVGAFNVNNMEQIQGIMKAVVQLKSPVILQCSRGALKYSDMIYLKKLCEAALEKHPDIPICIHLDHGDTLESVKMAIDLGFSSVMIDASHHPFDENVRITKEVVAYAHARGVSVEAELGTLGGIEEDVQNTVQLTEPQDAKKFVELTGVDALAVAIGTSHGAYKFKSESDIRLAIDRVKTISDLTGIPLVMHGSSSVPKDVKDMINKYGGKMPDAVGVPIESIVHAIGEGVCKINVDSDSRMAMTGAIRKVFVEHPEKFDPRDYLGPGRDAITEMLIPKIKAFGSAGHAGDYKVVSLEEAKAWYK
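40 nM FBPA preincubated 10 min at RT with compound (up to 57.5 uM final), then substrate plus GAPDH/TPI/NAD/arsenate coupling and diaphorase/resazurin added. Fluorescence read after 20 min at RT, 525/598 nm.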
Active calls of the source: *; ? = inconclusive; / = no result given; [ ] = dose if it differs, or a comment. This is a sample that favours compounds with a hit; in the whole collection about 8.3% have one here. Unless noted, the call rests on the fitted dose curve; in most records, active means well fitted curve in the direction sought with a large enough effect; inconclusive means small, poorly fitted or top-dose-only effect, or another doubt; inactive means no such curve, though single readings can be large; an effect the other way counts as inactive or inconclusive. On the % scale 0 is the no-effect control and ±100 the full control effect.

SMILES	FMDV antiviral	HCV inhibitor	HCMV antiviral	Marburg entry inh	Lassa entry inh	Giardia FBPA inh
CCOc1ccc(CCNC(=O)c2ccc(CSCc3ccccc3C)o2)cc1OCC	0.0%	/	-9.8	/	1.7%[46.1 µM]	/
Cc1ccc(-c2csc(N/N=C/c3ccco3)n2)c(C)c1	-6.0%	?	?	1.78µM*	3.26µM*	-3.8%
O=[N+]([O-])c1cccc2c([As](=O)(O)O)cccc12	-5.1%	?	-73.5*	-6.1%[46.1 µM]	8.6%[46.1 µM]	-15.2%
CCOC(=O)C1(Cc2cccc(OC)c2)CCN(Cc2cccc(OC)c2O)CC1	25.1µM*	?	-73.0*	?	?	-5.1%
Cn1cnc([N+](=O)[O-])c1Sc1nnc(-c2ccccc2)c(-c2ccccc2)n1	/	/	135.5	/	/	/
COC(=O)c1ccc(NC(=O)NCCn2nnc3cc(S(=O)(=O)N(C)C)ccc32)cc1	1.5%	/	8.0	/	5.0%[46.1 µM]	/
N#Cc1c(/N=C/c2cccs2)sc2c1CCCCC2	?	10µM*	-28.3	?	?	-11.6%
CC(C)COc1ccc(C(=O)Nc2sc3c(c2C(=O)O)CC(C)(C)OC3)cc1	-10.4%	10µM*	?	1.26µM*	?	24.2%
Cc1cc(-c2ccnc(-n3ncc(C(=O)NCc4cccnc4)c3C3CC3)n2)c(C)s1	-11.9%	/	/	/	/	/
CC(=O)[C@H]1CC[C@H]2[C@@H]3C=CC4=CC(=O)CC[C@@]4(C)[C@@H]3CC[C@]12C	?	0.562µM*	16.6	/	/	/
O=C(c1ccc(Br)cc1)c1sc(N2CCOCC2)nc1-c1ccccc1	?	7.94µM*	42.5	?	?	-13.3%
COc1ccc(OC)c(-c2csc(NC(=O)Cc3cccs3)n2)c1	25.7%	?	33.7	-8.3%	0.316µM*	-5.5%
CCCCN1C(=O)c2[nH]nc(-c3ccccc3O)c2C1c1ccc(OCc2ccccc2)c(OC)c1 (centres undefined)	-25.4%	/	?	?	?	/
CN1CCN(CCCNC(=O)c2ccc3c(=O)n(CCc4ccccc4)c(=O)[nH]c3c2)CC1	11.9%	-39.1%	-18.6	?	0.1%	-16.3%
CCCCCC(=O)Nc1cc(S(=O)(=O)N2CCCCC2)ccc1N1CCCCC1	-9.9%	?	-17.7	?	-5.1%	/
CCCCCCN1C[C@H](n2cc(-c3ccc(F)cc3)nn2)[C@@H](O)C[C@@H]1c1ccc(OC)cc1	-7.9%	/	-8.1	/	/	/
COc1ccc2nc(NC(=O)CSc3cn[nH]n3)sc2c1	35.1%	12.6µM*	65.8	?	/	14.2%
c1ccc(CNc2ncnc3scc(-c4cccs4)c23)nc1	15.8µM*	?	-84.1*	/	/	-1.7%
O=C(N/N=C/c1sc(N2CCOCC2)nc1-c1ccccc1)c1cccc(S(=O)(=O)N2CCCC2)c1	?	3.55µM*	-111.5*	?	?	-4.1%
N#Cc1c(NC(=O)CSc2ncn[nH]2)sc2c1CCCC2	?	?	-36.8	?	2.31µM*	4.0%
Cc1ccccc1-n1c2nc(=O)[nH]c(=O)c-2cc2c(Cl)cccc21	-27.4%	/	-9.5	/	-22.8%[46.1 µM]	/
CC1CCN(CCCNC(=O)c2ccc3c(=O)n(CCc4ccccc4)c(=O)[nH]c3c2)CC1	15.5%	8.91µM*	61.9	?	7.7%	4.4%
OC(c1cccnc1)c1ccc2c(c1)CN(Cc1cn(-c3ccccc3)nc1-c1ccccc1)CCO2 (centres undefined)	-18.1%	/	/	/	/	/
Cc1cccc(C)c1OCC(=O)N(Cc1ccc(N(C)C)cc1)C1CCS(=O)(=O)C1 (centres undefined)	?	13.8%	88.5	/	/	8.1%
O=C(CSc1nnc(-c2ccncc2)n1-c1ccccc1)Nc1ccc(F)cc1	3.5%	/	2.6	/	-4.6%[46.1 µM]	/
SMILES	FMDV antiviral	HCV inhibitor	HCMV antiviral	Marburg entry inh	Lassa entry inh	Giardia FBPA inh
CC(=O)N1Cc2cc(C(=O)NCC(F)(F)F)nc(-c3cccc(-c4cc5ccccc5o4)c3)c2[C@@H]1CCO	-10.1%	/	?	/	/	/
Cc1cccc(N2CCN(C(c3ccccc3)c3nnnn3C(C)(C)C)CC2)c1C (centres undefined)	-7.2%	1.9%	-39.9	?	3.26µM*	-1.2%
CC(C)[C@H](NC(=O)[C@H](CC(=O)O)NC(=O)[C@H](Cc1ccccc1)NC(=O)[C@@H](C)NC(=O)[C@@H](N)Cc1ccc(O)cc1)C(=O)N[C@H](C(=O)NCC(N)=O)C(C)C	/	/	/	/	/	-0.3%
Cc1nn2c(C)c(C(=O)N3CCN(c4ccccc4)CC3)cnc2c1-c1ccccc1	-23.3%	/	-11.3	/	23.5%[46.1 µM]	/
CCCCCC(=O)Nc1cc(S(=O)(=O)O)cc2cc(S(=O)(=O)O)cc(O)c12	-16.7%	16.8%	-77.5*	?	19.5%	/
COc1ccc(NC(=S)NCCN2CCC(C)CC2)cc1Cl	11.0%	-25.1%	9.6	?	?	14.1µM*
Cc1c(-c2cccc(NC(=O)Nc3ccc(Cl)cc3)c2)nc2ncccn12	-19.4%	/	-85.8*	/	-21.8%[46.1 µM]	/
CC1CCCCN1CCNC(=O)c1ccc2c(=O)n(CCc3ccccc3)c(=O)[nH]c2c1 (centres undefined)	27.5%	11.2µM*	32.9	?	?	1.6%
CC(=O)N1CCCc2cc(S(=O)(=O)N3CCCC(C(=O)NCc4ccccc4)C3)ccc21 (centres undefined)	?	-13.6%	0.0	/	?	-3.5%
CCOc1cc(/C=N/NC(=O)C(=O)N/N=C/c2ccc(O)c(OCC)c2)ccc1O	-13.1%	8.7%	-19.1	-13.9%	-11.1%	9.9%
CCCCCc1nc2sc3c(c2c(=O)n1NC(=O)c1ccc([N+](=O)[O-])cc1)CC(C)(C)OC3	-13.4%	?	-89.3*	?	?	7.2%
Cc1ccccc1C(=O)Nc1nc(-c2ccc(Br)cc2)ns1	?	/	-95.5*	-2.5%[46.1 µM]	2.7%[46.1 µM]	/
